In PubChem BioAssay (EPA / NIEHS):
Results filed as inconclusive are left out. Calls of active or inactive are those of the source. The calls were made as follows: active = hit-call score of the fitted dose curve at least 0.9, where 1 is the maximum; inconclusive = response in the unintended direction; inactive = score below 0.9.

The compounds below were run on organic anion transporter (SLCO1B1), SLCO1B1 (gene 10599) (assay: CLD_SLCO1B1_24hr: CellzDirect (CLD) Gene Expression Assay for organic anion transporter (SLCO1B1) at 24 hours (AID 2283690)).
Experimental: CLD_24hr is a cell-based, multiplexed-readout assay that uses hepatocyte, a human liver primary cell, with measurements taken at 24 hours after chemical dosing in a 96-well plate.CLD_SLCO1B1_24hr is one of 16 assay component(s) measured or calculated from the CLD_24hr assay. It is designed to make measurements of mRNA induction, a form of inducible reporter, as detected with chemiluminescence signals by Quantitative Nuclease Protection Assay (qNPA) technology.Data from the assay component CLD_SLCO1B1_24hr was analyzed at the endpoint, CLD_SLCO1B1_24hr, in the positive analysis fitting direction relative to DMSO as the negative control and baseline of activity. Using a type of inducible reporter, gain-of-signal activity can be used to understand changes in the reporter gene as they relate to the gene SLCO1B1. Furthermore, this assay endpoint can be referred to as a primary readout. To generalize the intended target to other relatable targets, this assay endpoint is annotated to the transporter intended target family, where subfamily is organic anion transporter.
Human hepatocyte cultures were treated daily for two consecutive days with fresh dosing solutions containing appropriate concentrations of the 320 ToxCast chemicals (chemical identities were blinded to CellzDirect and other ToxCast collaborators), vehicle control (0.2% DMSO), and positive control inducers as summarized in Table 1. Due to the large number of treatment groups and chemicals examined, the ToxCast chemicals were divided into two groups (spanning two independent cultures of hepatocytes from separate donor preparations (Hu778: ToxCast plates 1 and 2; Hu776: ToxCast plates 3 and 4). Each preparation of human hepatocyte cultures was treated with respective vehicle control, medium only control, set of six positive controls/reference chemicals for the five hepatic receptor pathways, and a subset of eight of the ToxCast chemicals (indoxacarb, pyrithiobac-sodium, norflurazon, cyhalofop-butyl, methomyl, thiram, acetochlor, and propiconazole). These replicate data, coupled with internal replicates designed within the blinded ToxCast chemical library, provided additional data to evaluate interindividual differences between hepatocyte preparations and their potential impact on chemical profiles.Cell morphology and integrity were evaluated using phase-contrast microscopy as an indicator of hepatocyte cell health (Tyson & Green, 1987). Cultures for each treatment group (i.e., media, vehicle [0.2% DMSO], positive control inducers [multiple concentrations], and the ToxCast chemicals [multiple concentrations]) were observed and cell morphology was assessed relative to vehicle control cultures at each harvest time point (0, 6, 24, or 48 h). […] Images were evaluated at the conclusion of the study to assess changes in cell integrity and account for the effects of chemical exposure on uncharacteristic changes in concentration-dependent gene expression profiles. The results from these determinations of apparent cytotoxicity were annotated (yes/no) alongside the corresponding qNPA data for reference.At the conclusion of each treatment period, hepatocyte cultures (96-well) were washed with 1 volume of HBSS, lysed by addition of 25 ul ArrayPlate lysis buffer (HTG, Tucson, AZ), and 70 ul/well of Denaturation Oil, denatured by incubation at 95C for 10 min, and frozen at approximately -70C until analysis by nuclease protection assay (qNPA) (Roberts et al., 2007). For qNPA analysis, cell lysates were thawed at 50C for approximately 30 min, qNPA probes were added, and samples were incubated at 95C for 10 min to begin the detection process by denaturing the target RNA, dissociating the duplexes and secondary structure hybridization. At the conclusion of the hybridization period, S1 nuclease reagent was added to each sample to digest all nonprotected nucleotides at 50C for 60-90 min. […]
For `CC1(C)CON(Cc2ccccc2Cl)C1=O`, the outcome was “inactive”. For `CC(C)N1C(=O)N(c2ccccc2)CSC1=NC(C)(C)C`, the outcome was “inactive”. With `COP(=S)(OC)Oc1ccc([N+](=O)[O-])c(C)c1` the outcome was “inactive”. For `Cc1c(COC(=O)[C@@H]2[C@H](/C=C(\Cl)C(F)(F)F)C2(C)C)cccc1-c1ccccc1`, the outcome was “inactive”. For `CCOP(=O)(OCC)Oc1nc(Cl)c(Cl)cc1Cl`, the outcome was “inactive”. For `OC(c1ccc(Cl)cc1)(c1ccc(Cl)cc1)C(Cl)(Cl)Cl`, the outcome was “inactive”. In the case of `N#Cc1c(Cl)cccc1Cl`, the outcome is reported as “inactive”. In the case of `Nc1c(Cl)c(F)nc(OCC(=O)O)c1Cl`, the outcome is reported as “inactive”. `CCCCC(C#N)(Cn1cncn1)c1ccc(Cl)cc1` (stereo not given) was tested, and the outcome was “inactive”. For `Cc1ccc(N=CN(C)C=Nc2ccc(C)cc2C)c(C)c1`, the outcome was “inactive”. With `CO/N=C(/C1=NOCCO1)c1ccccc1Oc1ncnc(Oc2ccccc2Cl)c1F` the outcome was “inactive”. `COC(=O)NS(=O)(=O)c1ccc(N)cc1` was tested, and the outcome was “inactive”. In the case of `CCNC(=O)NC(=O)C(C#N)=NOC`, the outcome is reported as “inactive”. With `O=c1n(Cl)c(=O)n(Cl)c(=O)n1Cl` the outcome was “inactive”. `CN=C=S` was tested, and the outcome was “inactive”. With `Clc1nc(Cl)nc(Nc2ccccc2Cl)n1` the outcome was “inactive”. For `CS(=O)(=O)c1cc(C(F)(F)F)ccc1C(=O)c1cnoc1C1CC1`, the outcome was “inactive”. In the case of `COCC(=O)N(c1c(C)cccc1C)C(C)C(=O)OC` (stereo not given), the outcome is reported as “inactive”. `CNC(=O)N(C)c1nnc(C(C)(C)C)s1` was tested, and the outcome was “inactive”. With `CCCN(CC)CC1COC2(CCC(C(C)(C)C)CC2)O1` (stereo not given) the outcome was “inactive”. For `CSC(=O)c1c(C(F)F)nc(C(F)(F)F)c(C(=O)SC)c1CC(C)C`, the outcome was “inactive”. With `CCCC(=NOCC)C1=C(O)CC(CC(C)SCC)CC1=O` (stereo not given) the outcome was “inactive”. `Cc1cnc(C2=NC(C)(C(C)C)C(=O)N2)c(C(=O)O)c1` (stereo not given) was tested, and the outcome was “inactive”. In the case of `Clc1cccc(C(Cl)(Cl)Cl)n1`, the outcome is reported as “inactive”. In the case of `COCC(C)N(C(=O)CCl)c1c(C)csc1C` (stereo not given), the outcome is reported as “inactive”. `CC(C)Oc1cccc(NC(=O)c2ccccc2C(F)(F)F)c1` was tested, and the outcome was “inactive”. For `COP(=O)(OC)O/C(C)=C/C(=O)N(C)C`, the outcome was “inactive”. For `CC(C)=CC1C(C(=O)OCc2coc(Cc3ccccc3)c2)C1(C)C` (stereo not given), the outcome was “inactive”. With `O=C(O)c1c(Cl)ccc2cc(Cl)cnc12` the outcome was “inactive”. For `O=C1C2CC=CCC2C(=O)N1SC(Cl)(Cl)Cl` (stereo not given), the outcome was “inactive”.
